Assay outcomes as filed in PubChem.
The list is not random: actives were taken first. Their share in the collection is about 6.5%.
Marburg entry inh: blocks Marburg virus binding to or entry into cells. Marburg virus pseudotyped entry inhibition, cell reporter. Potency, µM (doses to about 37.8 µM), for the others: at the top dose activity change, negative = inhibition, actives largely listed as inhibitors. 300,000 tested, 1.8% active. AID 540276; calls by dose curve; tested in HEK293 cells; note: potency is the fitted concentration of half-maximal effect
HCMV inh: inhibitors of human cytomegalovirus; HFF cells, HCMV-luciferase reporter, 72 h; hits give low values; activity change, negative = inhibition, % at 57.5 µM; 410,000 tested, 4.5% active; in the data active = activity change below about -60%; inconclusive = no clear call, values can overlap the other calls; inactive = above about -39%
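Screen run at 2 compound doses on HFFs infected with reporter HCMV, MOI 1 PFU/cell. Luciferase activity from cell lysates at 72 h post infection gave inhibition relative to buffer-only and Salinomycin wells.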
Vaccinia Venus: inhibitors of vaccinia virus (Venus reporter). Vaccinia virus Venus reporter expression, fluorescence. 330,000 tested, 0.46% active. Potency, µM (titrated, usually from 36.5 µM), for the others: at the top dose activity change, negative = inhibition, most hits filed as inhibitors; calls by dose curve; tested in A549 cells; note: potency is the fitted concentration of half-maximal effect; nearly all actives have a fitted effect of over 30% in size
FMDV inh: blocks foot and mouth disease virus; FMDV antiviral cell-based qHTS; Potency, µM (top dose mostly 57.9 µM), for inactives: at the highest dose activity change, negative = inhibition, most hits filed as inhibitors; 410,000 tested, 1.2% active; AID 1159524; calls by dose curve; tested in HEK293T cells; note: read-out not given here; potency is the fitted concentration of half-maximal effect; nearly all actives have a fitted effect of over 45% in size
VACV mCherry inh: inhibitors of vaccinia virus infection (mCherry reporter signal); Vaccinia virus mCherry reporter infection, fluorescence; Potency, µM (doses to about 36.5 µM), without a hit: top-dose activity change, negative = inhibition, usual class: inhibitors; 310,000 tested, 0.63% active; AID 720579; calls by dose curve; tested in A549 cells; note: potency is the fitted concentration of half-maximal effect; nearly all actives have a fitted effect of over 35% in size
LASV entry inh: blocks Lassa virus binding to or entry into cells. Lassa virus pseudotype entry inhibition, cell reporter. Potency, µM (top dose mostly 37.9 µM), inactives show at the highest dose activity change, negative = inhibition, actives largely listed as inhibitors. 300,000 tested, 1.2% active; calls by dose curve; tested in HEK293 cells; note: potency is the fitted concentration of half-maximal effect; nearly all actives have a fitted effect of over 50% in size
An asterisk follows results filed as active; [ ] = dose if it differs, or a comment. % is set by controls: 0 for no effect and ±100 for the full control effect.

What do the screens show for `CCc1ccc(NC(=O)[C@H](Cc2c[nH]c3ccccc23)NC(=O)[C@@H]2Cc3ccccc3CN2)cc1`?
Vaccinia Venus: 12%; FMDV inh: 8%; VACV mCherry inh: 5µM*

How did CCOc1ccc(CCNC(=O)c2cc3sc(CC)cc3n2C)cc1OCC do in these assays?
Marburg entry inh: -3%[46.1 µM]; HCMV inh: -13; Vaccinia Venus: -10%[7.34 µM]; FMDV inh: -26%; VACV mCherry inh: -11%[7.34 µM]

What do the screens show for `COc1ccc(C)cc1Nc1n[n+](-c2ccccc2)c(-c2ccc(OC)c(OC)c2OC)s1`?
HCMV inh: inconclusive; Vaccinia Venus: -10%; FMDV inh: inconclusive; VACV mCherry inh: inconclusive

Results for COc1ccc(-c2nc(-c3cccs3)no2)cc1 ?
Marburg entry inh: inconclusive; HCMV inh: -35; Vaccinia Venus: -18%; FMDV inh: 7.1µM*; VACV mCherry inh: -12%; LASV entry inh: 1.8µM*

What do the screens show for `O=C(Nc1ccccc1Cl)C1C(c2ccccc2)C1(Cl)Cl` (stereo not given)?
HCMV inh: -21; FMDV inh: -21%

Results for CC1=C/C(=N\N=C2\NC(=O)C(CC(=O)Nc3ccccc3F)S2)CC(C)(C)C1 (stereo not given) ?
Marburg entry inh: 1%[46.1 µM]; HCMV inh: -65*; Vaccinia Venus: -12%; FMDV inh: -17%; VACV mCherry inh: -2%; LASV entry inh: -26%

Results for C[C@]12CC[C@H](O)C[C@H]1CC[C@@H]1[C@@H]2CC[C@]2(C)[C@@H](C3=CC(=O)OC3)CC[C@]12O ?
HCMV inh: -97*; Vaccinia Venus: 1.1µM*; FMDV inh: -17%; VACV mCherry inh: inconclusive

How did CC(=O)Nc1ccc(N2C(C(C)=O)=NN(c3ccccc3)C2c2cccs2)cc1 (stereo not given) do in these assays?
Marburg entry inh: inconclusive; HCMV inh: 5; FMDV inh: -10%; LASV entry inh: inconclusive

Results for Cc1ccc(C(=O)Sc2cccccc2=O)cc1 ?
Marburg entry inh: inconclusive; HCMV inh: -99*; Vaccinia Venus: 1.8µM*; FMDV inh: 0%; VACV mCherry inh: 1µM*; LASV entry inh: inconclusive

Results for Cc1cccc2cc(C#N)c(NCCCNS(=O)(=O)c3ccc(Cl)cc3)nc12 ?
HCMV inh: -67*; FMDV inh: inconclusive

What do the screens show for `CCCC[C@]1(C(=O)OCC)C[C@H](CN2CCOCC2)OC1=O`?
Marburg entry inh: 5%

What do the screens show for `CC(C)CCOc1ccc(-c2c(=O)n(OCc3ccc([N+](=O)[O-])cc3)c3ccccc3[n+]2[O-])cc1`?
Marburg entry inh: -17%; HCMV inh: -69*; FMDV inh: -14%; LASV entry inh: -5%

How did O=C(O)C1OCC2(CO1)COC(C(=O)O)OC2 (stereo not given) do in these assays?
Marburg entry inh: -5%; HCMV inh: -10; Vaccinia Venus: -6%; FMDV inh: 1%; VACV mCherry inh: -14%; LASV entry inh: 16%

What do the screens show for `CC(C)(C)OC(=O)N1CCC(c2c(C(=O)NCCN3CCC(Cc4ccccc4)CC3)cnn2-c2ccccc2)CC1`?
HCMV inh: inconclusive; Vaccinia Venus: 11µM*; FMDV inh: inconclusive; VACV mCherry inh: inconclusive; LASV entry inh: inconclusive

How did CC(=O)c1ccc(NC(=O)C2=CC(c3cccs3)=NS(=O)(=O)N2C)cc1 do in these assays?
Marburg entry inh: -21%[46.1 µM]; HCMV inh: 16; Vaccinia Venus: -17%; FMDV inh: -17%; VACV mCherry inh: -12%; LASV entry inh: inconclusive

How did CCOC(=O)c1ccc(N2C(=O)C(O)=C(C(C)=O)C2c2ccc([N+](=O)[O-])cc2)cc1 (stereo not given) do in these assays?
HCMV inh: 21; FMDV inh: 1%

Results for COC(=O)[C@@H]1CCCN1C(=O)c1c(OC)cc(=O)n2c1CCN(Cc1ccc3nsnc3c1)CC2 ?
Vaccinia Venus: -7%; FMDV inh: -4%; VACV mCherry inh: -10%

How did CC(C)(C)c1ccc(-c2cc(C(=O)NNC(=O)Nc3ccccc3)c3ccccc3n2)cc1 do in these assays?
Marburg entry inh: inconclusive; HCMV inh: 95; Vaccinia Venus: inconclusive; FMDV inh: inconclusive; VACV mCherry inh: -14%; LASV entry inh: 5.6µM*

Results for CCNC(=S)NC1CC2CCC(C1)N2Cc1ccccc1 (stereo not given) ?
Marburg entry inh: 0.92µM*; HCMV inh: -17; Vaccinia Venus: -23%; VACV mCherry inh: -21%; LASV entry inh: 0%

What do the screens show for `CC[C@@H](C(=O)[C@@H](C)[C@@H](O)[C@H](C)[C@@H]1O[C@@H]([C@@H](CC)C(=O)O)CC[C@@H]1C)[C@H]1O[C@]2(C=C[C@@H](O)[C@]3(CC[C@@](C)([C@H]4CC[C@](O)(CC)[C@H](C)O4)O3)O2)[C@H](C)C[C@@H]1C`?
HCMV inh: -98*; Vaccinia Venus: 11µM*; FMDV inh: inconclusive; VACV mCherry inh: 2.5µM*

How did O=C(NCCc1ccc(Cl)cc1)Nc1ccc(Cl)cc1 do in these assays?
HCMV inh: -39; FMDV inh: 17%

Results for COc1ccc(C2=Nc3ccccc3N(C(=O)c3ccc4ncccc4c3)C2C(=O)NC2CCCC2)cc1 (stereo not given) ?
HCMV inh: -78*; Vaccinia Venus: -25%; FMDV inh: 41%; VACV mCherry inh: inconclusive

What do the screens show for `COc1ccc(/C=N/NC(=O)c2[nH]c3ccc(Br)cc3c2-c2ccccc2)c(C(=O)O)c1OC`?
Marburg entry inh: -24%[46.1 µM]; HCMV inh: -63*; Vaccinia Venus: inconclusive; FMDV inh: -16%; VACV mCherry inh: inactive; LASV entry inh: -27%

How did CCOC(=O)C(C)N1C(=O)S/C(=C\c2ccc(-c3ccccc3C(=O)O)o2)C1=O (stereo not given) do in these assays?
HCMV inh: 18; FMDV inh: -6%

Results for O=S(=O)(c1ccc(NC(=S)NN=Cc2ccccc2O)cc1)N1CCCCC1 ?
Marburg entry inh: inconclusive; HCMV inh: -61*; Vaccinia Venus: inconclusive; FMDV inh: -24%; VACV mCherry inh: 13µM*; LASV entry inh: 6.3µM*

Results for CCN1CCN(C(=O)c2ccc3c(c2)N(Cc2ccccc2)C(=O)c2ccccc2S3(=O)=O)CC1 ?
Marburg entry inh: -2%[46.1 µM]; HCMV inh: 8; Vaccinia Venus: -4%; FMDV inh: 0%; VACV mCherry inh: -5%; LASV entry inh: 6%[46.1 µM]

What do the screens show for `COc1ccc(OC)c(C2C3=C(COC3=O)Nc3cc4c(cc32)OCO4)c1` (stereo not given)?
Marburg entry inh: 0.26µM*; HCMV inh: -84*; FMDV inh: -22%; LASV entry inh: -33%

How did COc1ccc2c3c(n(C)c2c1)[C@H](CO)N(C(=O)c1ccccn1)CC31CCN(C(=O)Cc2ccccc2)CC1 do in these assays?
HCMV inh: 6

Results for COc1ccccc1N1CC(C(=O)OC(C)C(=O)Nc2ccc(F)cc2)CC1=O (stereo not given) ?
HCMV inh: -36; Vaccinia Venus: -16%; FMDV inh: -2%; VACV mCherry inh: inconclusive
